Measured values published in PubChem BioAssay.
Activity calls are given as the source filed them. Unless noted, how the calls were made is not given here.

What was measured:
[1] = system: XIP peptide (Xip251-270) binding; test: small-molecule binders of XIP peptide, primary screen, biochemical, small-molecule microarray, fluorescence 635/667 nm, 0.1 µg/mL protein (AID 1182); conditions: fluorescent protein binding, 635 nm, higher = more signal, called active from +8 up or from −8 down
XIP peptide (Xip251-270) = test: small-molecule binders of XIP peptide, primary screen, biochemical, small-molecule microarray, fluorescence 635/667 nm, 0.5 µg/mL protein (AID 1183); conditions: small-molecule microarray binding, fluorescence 635 nm; higher = more signal
[2] = Plasmodium falciparum growth inhibition, primary screen, strain 3D7, DAPI fluorescence, 100 nL (AID 1184);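 further: parasites grown inside human red blood cells in medium with human serum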; conditions: P. falciparum 3D7 growth, 3 d, higher = more signal
[3] = biological target: Homeobox protein Hox-A13 (Mus musculus) (UniProt Q62424); test: inhibitors of HoxA13-DNA binding, primary screen, biochemical, fluorescence polarization, labeled oligonucleotide (AID 1185); conditions: 15 min, higher = more signal, called active from +8 up or from −8 down
[4] = inhibitors of hydroxyurea-induced Chk1 phosphorylation, primary screen, imaging, HeLa, phospho-Chk1 antibody, percent positive cells (AID 1186); conditions: hydroxyurea-induced phospho-Chk1 immunofluorescence imaging, higher = more signal
[5] = inhibitors of hydroxyurea-induced Chk1 phosphorylation, primary screen, imaging, HeLa, phospho-Chk1 nuclear intensity (AID 1187); conditions: hydroxyurea-induced phospho-Chk1 immunofluorescence imaging, higher = more signal

Sequence of Homeobox protein Hox-A13 (Mus musculus) (Q62424 whole entry, looked up): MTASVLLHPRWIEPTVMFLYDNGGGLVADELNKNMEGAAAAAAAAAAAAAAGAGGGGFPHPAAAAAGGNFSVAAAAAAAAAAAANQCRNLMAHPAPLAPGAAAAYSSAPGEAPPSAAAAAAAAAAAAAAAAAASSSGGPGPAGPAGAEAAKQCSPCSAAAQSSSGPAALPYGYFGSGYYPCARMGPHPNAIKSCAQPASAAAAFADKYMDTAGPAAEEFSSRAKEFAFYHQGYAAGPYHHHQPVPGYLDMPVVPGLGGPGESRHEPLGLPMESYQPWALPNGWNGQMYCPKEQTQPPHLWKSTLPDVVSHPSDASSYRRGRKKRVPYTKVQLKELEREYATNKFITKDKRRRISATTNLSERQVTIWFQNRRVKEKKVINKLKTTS

Structure (SMILES)	composite z-score [1]	composite z-score (XIP peptide (Xip251-270))	z-score [2]	z-score [3]	z-score [4]	z-score [5]
CC1CC/C=C\[C@H]2OC34C=CCN(c5ccc(Cl)cc5)C(=O)[C@H]3N(C(CO)C(C)C)C(=O)[C@]4(C)C2C(=O)O1 (some centres undefined)	-0.279 (inactive)	0.277	-0.0809	-5.44 (inactive)	-0.466 (inactive)	-0.512 (inactive)
CC(=O)NCCCC[C@@H]1NC(=O)[C@@H]2C[C@H](C(=O)NCCCC[N+](C)(C)C)[C@H](c3cccc(OCCO)c3)N2C1=O	0.383 (inactive)	0.446	-0.102	-2.25 (inactive)	-0.349 (inactive)	-0.317 (inactive)
COC(=O)C(CC#Cc1ccc2c(c1)[C@]1(C(=O)N2)[C@H](c2ccc(OCCO)cc2)N2[C@H](c3ccccc3)[C@H](c3ccccc3)OC(=O)[C@H]2[C@@H]1C(=O)O)C(=O)OC	0.817 (inactive)	0.862	0.663	-5.67 (inactive)	0.0445 (inactive)	0.436 (inactive)
O=C1O[C@@H](c2ccccc2)[C@@H](c2ccccc2)N2[C@@H](c3ccc(O)cc3)[C@]3(C(=O)Nc4ccc(C#CC5(O)CCCCCC5)cc43)[C@@H](C(=O)N3CCN(c4ncccn4)CC3)[C@H]12	0.328 (inactive)	0.559	-2.02	-1.72 (inactive)	-0.206 (inactive)	-0.624 (inactive)
COCCCNC(=O)[C@@]1(Cc2ccccc2N=[N+]=[N-])N=C(c2ccc(OCCCO)cc2)O[C@H]1c1ccccc1CN=[N+]=[N-]	0.401 (inactive)	0.763	-2.23	0.427 (inactive)	-0.314 (inactive)	0.446 (inactive)
O=C(N1CCOCC1)[C@@]1(CCS(=O)(=O)c2ccccc2)COC(c2ccc(OCCCO)cc2)=N1	0.429 (inactive)	0.599	-1.34	-5.88 (inactive)	0.145 (inactive)	0.273 (inactive)
O=C1C2C=CC(C(O)c3ccccn3)N(Nc3ccccc3)C2C(=O)N1c1ccccc1 (centres undefined)	0.099 (inactive)	0.116	-0.244	-1.65 (inactive)	-0.849 (inactive)	-0.791 (inactive)
O=C(CS)NCCCCCNC(=O)[C@@H]1C[C@@H]2C(=O)N3CCC[C@H]3C(=O)N2[C@@H]1c1ccc(O)cc1	0.262 (inactive)	0.716	0.924	-2.66 (inactive)	0.0756 (inactive)	0.0698 (inactive)
CCOc1cc(C(O)C2C=CC3C(=O)NC(=O)C3N2Nc2ccccn2)ccc1O (centres undefined)	0.113 (inactive)	0.0151	-0.296	-0.998 (inactive)	0.861 (inactive)	0.746 (inactive)
Cc1ccc(S[C@]2(C(=O)O)CC(=O)N(Cc3ccccc3C(F)(F)F)[C@@H]2c2ccc(CO)cc2)cc1	-0.161 (inactive)	-0.174	0.212	-3.21 (inactive)	-0.511 (inactive)	-0.53 (inactive)
COc1cc(C(O)C2C=CC3C(=O)N(C)C(=O)C3N2NC(=O)OC(C)(C)C)cc(OC)c1OC (centres undefined)	1.56 (inactive)	0.157	-0.361	-1.27 (inactive)	0.873 (inactive)	0.571 (inactive)
CN1C(=O)C2C=CC(C(O)COCc3ccccc3)N(Nc3ccccc3)C2C1=O (centres undefined)	-0.184 (inactive)	0.311	0.872	-2.91 (inactive)	0.466 (inactive)	0.764 (inactive)
NC(=O)NCC#Cc1ccc2c(c1)[C@]1(C(=O)N2)[C@H](c2ccc(OCCO)cc2)N2[C@H](c3ccccc3)[C@H](c3ccccc3)OC(=O)[C@H]2[C@@H]1C(=O)N1CCCCCCC1	2.2 (inactive)	0.501	-0.765	-9.12 (active)	-0.0375 (inactive)	-0.265 (inactive)
O=C(O)[C@]1(CCS(=O)(=O)c2ccccc2)N=C(c2ccc(OCCCO)cc2)O[C@@H]1c1ccccc1	0.744 (inactive)	-0.374	-0.212	-4.32 (inactive)	-0.178 (inactive)	0.06 (inactive)
CC1(C)[C@@H]2CC(C(O)C3C=CC4C(=O)N(c5ccccc5)C(=O)C4N3Nc3ccccc3F)=C[C@@H]1C2 (some centres undefined)	0.572 (inactive)	0.458	-0.59	-2.4 (inactive)	0.498 (inactive)	0.749 (inactive)
C=CCN1C(=O)[C@@]2(O[C@@H](CCO)[C@H]([Si](C)(C)c3ccc(OC)cc3)[C@H]2C)c2cc(NC(=O)[C@H](C)O)ccc21	0.395 (inactive)	0.603	-2.83	-5.68 (inactive)	-0.455 (inactive)	0.18 (inactive)
COCCOC(=O)N1C(=O)[C@@]2(c3cc(C#Cc4ccc(OC)cc4)ccc31)[C@H](C(=O)N1CCc3cc(OC)c(OC)cc3C1)[C@H]1C(=O)O[C@H](c3ccccc3)[C@H](c3ccccc3)N1[C@@H]2c1ccc(O)cc1	1.64 (inactive)	0.759	-1.65	-0.63 (inactive)	-0.241 (inactive)	-0.261 (inactive)

Structure (SMILES)	composite z-score [1]	composite z-score (XIP peptide (Xip251-270))	z-score [2]	z-score [3]	z-score [4]	z-score [5]
C[C@@]1([C@@H](NC(=O)c2cccs2)c2ccc(-c3ccccc3)cc2)C[C@H]1C1CCCCC1	-0.592 (inactive)	-0.0139	-0.972	-0.431 (inactive)	0.193 (inactive)	-0.421 (inactive)
COc1ccc([Si](C)(C)[C@@H]2[C@@H](CC(=O)N3Cc4ccccc4C[C@H]3CO)O[C@]3(C(=O)N(Cc4cccc(N5CCCCC5=O)c4)c4ccccc43)[C@H]2C)cc1	1.63 (inactive)	0.737	-2.91	-2.57 (inactive)	-0.559 (inactive)	-0.304 (inactive)
C=C(CCCC)/C(=C/C[C@@H](OC(=O)c1ccncc1)c1ccccc1OCCO)c1cc(C(=O)OC)ccc1OC	0.711 (inactive)	-0.127	-2.98	-3.47 (inactive)	-0.585 (inactive)	0.185 (inactive)
CC(C)C[C@H]1NC(=O)[C@H](C)NC(=O)[C@@]23C(=O)N[C@@H](Cc4ccccc4)C2[C@H](C)[C@@]2(C)O[C@H]2C3/C=C/C/C=C\CNC1=O (some centres undefined)	1.2 (inactive)	0.685	0.96	-6.14 (inactive)	-0.454 (inactive)	-0.576 (inactive)
CC(C)CCC[C@@H](C)[C@H]1CC[C@@]2(C)C3=C(CC[C@]12C)[C@@]1(C)CC[C@H](OC(=O)C(C)(C)C)C(C)(C)C1CC3 (some centres undefined)	0.434 (inactive)	-0.0722	-1.29	-1.44 (inactive)	-1.13 (inactive)	-1.89 (inactive)
CCCC=C(CCC)[C@@H](NS(=O)(=O)CC)c1ccccc1	-0.255 (inactive)	0.52	-0.977	-0.298 (inactive)	0.304 (inactive)	0.408 (inactive)
CCOC(=O)C1=CC[C@@H](c2ccccc2)N(S(=O)(=O)c2ccc(C)cc2)[C@H]1C=C(C)C	0.568 (inactive)	0.721	-2.17	-0.721 (inactive)	0.213 (inactive)	0.0493 (inactive)
COC(=O)C(CC#Cc1ccc2c(c1)[C@]1(C(=O)N2)[C@H](c2ccc(O)cc2)N2[C@H](c3ccccc3)[C@H](c3ccccc3)OC(=O)[C@H]2[C@@H]1C(=O)O)C(=O)OC	-0.173 (inactive)	0.665	-0.102	-6.45 (inactive)	0.223 (inactive)	-0.31 (inactive)
COC(=O)[C@]1(Cc2ccccc2CN=[N+]=[N-])N=C(c2ccc(OCCCO)cc2)O[C@@H]1c1ccccc1CN=[N+]=[N-]	0.319 (inactive)	0.728	-2.27	0.13 (inactive)	-0.716 (inactive)	-0.601 (inactive)
Cc1ccc(C(C)CC(O)C2C=CC3C(=O)N(Cc4ccccc4)C(=O)C3N2n2cnnc2)o1 (centres undefined)	0.831 (inactive)	0.731	-0.981	-2.57 (inactive)	0.0591 (inactive)	-0.208 (inactive)
CCOC(=O)C[C@H]1[C@H](OC(=O)c2ccc(C(=O)c3ccccc3)cc2)[C@@H](NC(=O)C2CCCCC2)c2cc(OCCCO)ccc2N1C(=O)Cc1ccc(OC)cc1	0.963 (inactive)	0.242	-1.12	-2.28 (inactive)	0.542 (inactive)	-0.129 (inactive)
O=C(C=C(CC(O)c1cccc(Cl)c1)OCCF)OCCF (centres undefined)	0.0562 (inactive)	-1.21	0.186	-1.34 (inactive)	-0.608 (inactive)	-0.48 (inactive)
CC[C@@H]1[C@@H]2C3C(=O)N(CC)C(=O)C3CC(=O)[C@@H]2[C@H](c2ccc(C)cc2)N1S(=O)(=O)c1ccc(C)cc1 (some centres undefined)	-0.363 (inactive)	0.73	-0.226	-3.54 (inactive)	-1.51 (inactive)	-1.33 (inactive)
OCCCC1=CC(c2cccs2)N(Cc2cccc(OC(F)(F)F)c2)CC1 (centres undefined)	-0.512 (inactive)	0.754	-0.717	-2.9 (inactive)	0.439 (inactive)	0.513 (inactive)
O=C1O[C@H](c2ccccc2)[C@H](c2ccccc2)N2[C@H]1[C@@H](C(=O)N1CCN(c3ncccn3)CC1)[C@]1(C(=O)Nc3ccc(C#CCCO)cc31)[C@H]2c1ccccc1OCCO	0.439 (inactive)	0.808	-2.19	-1.29 (inactive)	-0.329 (inactive)	-0.529 (inactive)
CCOC(=O)C[C@H]1[C@H](OC(=O)Cc2ccc3c(c2)OCO3)[C@@H](NC(=O)c2ccccc2)c2cc(OCCCO)ccc2N1C(=O)c1ccccc1	-0.0294 (inactive)	0.643	-0.385	-3.12 (inactive)	-0.454 (inactive)	-0.342 (inactive)
OCc1ccc(-c2cc[n+](Cc3cccc(OC(F)(F)F)c3)cc2)cc1	1.18 (inactive)	0.596	-1.63	-6.13 (inactive)	0.258 (inactive)	0.666 (inactive)
